Results filed as inconclusive are left out. Calls of active or inactive are those of the source. Calls follow the shape of the dose curve; as a rule, active = well fitted curve in the direction sought with a large enough effect; inconclusive = small, poorly fitted or top-dose-only effect, or another doubt; inactive = no such curve, though single readings can be large or run the other way.
biological target: Polyunsaturated fatty acid lipoxygenase ALOX15 (Homo sapiens) (UniProt P16050); experiment: Counterscreen qHTS for inhibitors of human arachidonate 12S-lipoxygenase (ALOX12): ALOX15 Assay; conditions: purified ALOX15 enzyme activity; series mostly up to 110 µM; activity change, negative = inhibition: at the top concentration; also: 0% is about no effect
Sequence (P16050 whole entry, looked up): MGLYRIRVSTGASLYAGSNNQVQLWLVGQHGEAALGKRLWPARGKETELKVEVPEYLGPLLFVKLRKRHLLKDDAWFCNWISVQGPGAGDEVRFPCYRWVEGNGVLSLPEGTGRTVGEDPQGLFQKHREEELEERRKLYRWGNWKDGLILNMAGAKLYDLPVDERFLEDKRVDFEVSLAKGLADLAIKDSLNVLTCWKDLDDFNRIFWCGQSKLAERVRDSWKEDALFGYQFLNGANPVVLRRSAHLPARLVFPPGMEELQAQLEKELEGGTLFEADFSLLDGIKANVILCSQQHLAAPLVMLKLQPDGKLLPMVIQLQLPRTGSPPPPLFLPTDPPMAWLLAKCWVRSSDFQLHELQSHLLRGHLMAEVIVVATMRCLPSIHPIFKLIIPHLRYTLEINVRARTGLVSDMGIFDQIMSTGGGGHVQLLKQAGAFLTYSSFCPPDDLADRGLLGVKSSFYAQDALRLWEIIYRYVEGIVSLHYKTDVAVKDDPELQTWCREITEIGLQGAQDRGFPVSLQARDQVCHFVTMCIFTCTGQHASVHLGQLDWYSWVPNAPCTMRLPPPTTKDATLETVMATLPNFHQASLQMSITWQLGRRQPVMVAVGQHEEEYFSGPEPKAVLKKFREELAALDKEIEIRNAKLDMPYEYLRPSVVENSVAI
Summary of the method: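 Purified human ALOX15 (15hLO-1) at 40 nM in 25 mM HEPES, 0.01% Triton X-100, pH 7.5, preincubated with compound 15 min at RT. Then 50 uM arachidonic acid for 30 min; hydroperoxide detected by Fe-xylenol orange as the 573/405 nm absorbance ratio.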

SMILES	activity change, negative = inhibition
C/C(=C\c1ccccc1)CN1CCCC12Cc1ccccc1CNC2=O (stereo not drawn)	-13.7% (inactive)
O=C(O)C1=NOC2CN(Cc3c(F)cccc3Cl)CC12 (stereo not drawn)	-9.49% [at 146 µM] (inactive)
N#Cc1ccccc1CN1CCCC12Cc1ccccc1CNC2=O (stereo not drawn)	-0.198% [at 146 µM] (inactive)
c1cncc(CN2CCn3c(nnc3C3CCCNC3)C2)c1 (stereo not drawn)	-7.62% [at 146 µM] (inactive)
CN(c1ccccc1)C1CNC1	-29.5% [at 233 µM] (inactive)
CN(C)CCC(=O)N1Cc2ccccc2CC2(CCCN(C)C2)C1 (stereo not drawn)	-0.887% [at 146 µM] (inactive)
NCC(C1CCCCC1)N1CCCC1 (stereo not drawn)	-15.9% [at 233 µM] (inactive)
O=C(c1cc(C2CC2)nc2onc(C3CCCN3)c12)N1CCC(F)CC1 (stereo not drawn)	-8.64% (inactive)
COCCNC(=O)c1cc(-c2ccc(OC)cc2)nc2onc(C3CCCN3)c12 (stereo not drawn)	-14.5% (inactive)
CC(C)CN1CCC(c2nc3ccc(F)cc3c(=O)[nH]2)CC1	0.556% [at 146 µM] (inactive)
CC(=O)Nc1ccc(CN2CCC(c3nc4ccc(C)cc4c(=O)[nH]3)CC2)cc1	6.35% (inactive)
CN1CC(=O)N(C2CCNCC2)Cc2c1ncnc2N1CCCC1CO (stereo not drawn)	-27.7% (inactive)
Cc1cc(C)cc(-c2ccc(CN3CCCC(c4nc5ccc(F)cc5c(=O)[nH]4)C3)cc2)c1 (stereo not drawn)	-3.46% (inactive)
CN1CC(=O)N(C2CCNCC2)Cc2c(NC3CCCCCC3)ncnc21	-8.58% (inactive)
O=C(c1ccccc1F)N1CC(Oc2ccc3c(c2)OCO3)C1	-22.9% [at 146 µM] (inactive)
c1ccc(CN2CC(Oc3ccc4c(c3)OCO4)C2)cc1	12.5% [at 146 µM] (inactive)
CC(C)[S+](=O)([O-])N1CCN(c2ccc(C=O)cc2)C(=O)C1	15.7% [at 146 µM] (inactive)
NCc1ccc(-c2cc(C(F)(F)F)ccc2Cl)cc1	81.7% [at 146 µM] (inactive)
O=c1n(-c2cccc(Cl)c2)nc2n1CCN([S+](=O)([O-])c1cccs1)C2	-4.57% (inactive)

SMILES	activity change, negative = inhibition
CCCC(=O)N1Cc2ccccc2CC2(CCCN(CC3CCNC3)C2)C1 (stereo not drawn)	1.43% (inactive)
CNC(C)c1cccc(OC)c1 (stereo not drawn)	-2.15% [at 233 µM] (inactive)
O=C1NCc2ccccc2CC12CCN(CCCc1ccccc1)CC2	-21.4% (inactive)
NCC(=O)N1Cc2ccccc2CC2(CCCCN2CC2CCOCC2)C1 (stereo not drawn)	-24.1% (inactive)
CN1CCN(CC2(N)CCCCC2)CC1	-3.46% [at 233 µM] (inactive)
O=C(Nc1ccc(F)cc1)c1c[nH]c2cccnc12	-6.34% [at 146 µM] (inactive)
COc1cccc(N2C(=O)NC(=NC3CCCCC3)C23CCCN([S+](=O)([O-])c2cccc(C(F)(F)F)c2)C3)c1 (stereo not drawn)	-22% (inactive)
O=C(N1CCOCC1)N1CCn2c(nnc2-c2cncc(Br)c2)C1	-22.6% (inactive)
CNC(=O)c1cnn2c1CN(C(=O)c1ccccc1)CC2	2.26% [at 146 µM] (inactive)
COc1ccc(-c2nc(C3CC3)nc3c2CN(C(=O)c2ccccc2OC)CC3)cc1	-21.2% (inactive)
Cc1ccc(CN2CCC3(CC2)Cc2ccccc2CNC3=O)cc1C	-22.2% (inactive)
O=C(c1cc(C2CC2)nc2c1c(C1CCCN1)nn2-c1ccccc1)N1CCOCC1 (stereo not drawn)	-11.8% (inactive)
NCc1ccc(-c2ccc(OC(F)(F)F)cc2)cc1	29.9% [at 146 µM] (inactive)
CC(C)c1nc2c(c(-c3ccc(Cl)cc3)n1)CCN(CC1CCCCC1)CC2	-16.6% (inactive)
FC(F)(F)c1cccc(C2=NOC3(CCN(Cc4ccccc4)C3)C2)c1 (stereo not drawn)	-12.7% (inactive)
CN1CC(=O)N(C2CCCNC2)Cc2c1ncnc2N1CCSCC1 (stereo not drawn)	-29.8% (inactive)
CC(C)C(=O)N1Cc2ccccc2CC2(CCCCN2CC2CCNC2)C1 (stereo not drawn)	-17.1% (inactive)
CCc1ccc(CN2CCCC23Cc2ccccc2CNC3=O)cc1 (stereo not drawn)	13.6% [at 146 µM] (inactive)
O=C1Nc2ccccc2C12CCN(Cc1ccccc1)C2 (stereo not drawn)	-8.29% [at 146 µM] (inactive)
